Data taken from PubChem BioAssay (EPA / NIEHS).
Records with an inconclusive call do not appear. Activity calls are given as the source filed them. Rule for the calls, unless noted: active = hit-call score of the fitted dose curve at least 0.9, where 1 is the maximum; inactive = score below 0.9.

Assays:
[1] = biological target: Paired box protein Pax-6 (Homo sapiens) (UniProt P26367); experiment: ATG_Pax6_CIS: Attagene CIS-FACTORIAL HepG2 Assay for human Paired Box 6 (PAX6) (AID 2282956); details: HepG2 CIS-FACTORIAL PAX6 reporter transcription, RNA readout; actives raise or lower the signal
Procedure, shortened: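 DMSO-referenced bidirectional fits of reporter mRNA fluorescence; HepG2 with transient cis-promoter MRTUs, 24 h post-dose, RT-PCR plus capillary electrophoresis detection.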

[2] = ATG_PXRE_CIS: Attagene CIS-FACTORIAL HepG2 Assay for human Pregnane X Receptor Element (PXRE) (AID 2282957); details: HepG2 Attagene CIS-FACTORIAL PXRE reporter, mRNA; actives raise or lower the signal
Procedure, shortened: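 Fluorescent capillary electrophoresis of amplified reporter cDNA gave the signal, collected 24 h after dosing HepG2 cells that held transfected cis-element reporter constructs.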

[3] = ATG_PPRE_CIS: Attagene CIS-FACTORIAL HepG2 Assay for human Peroxisome Proliferator-activated Response Element (PPRE) (AID 2282958); details: HepG2 PPRE cis-element reporter, Attagene transcription factor profiling; actives raise or lower the signal
Procedure, shortened: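 DMSO served as negative control and baseline for bidirectional curve fitting. Signal came from PPRE-regulated reporter mRNA in HepG2 cells, measured 24 h post-dosing by RT-PCR, 6-FAM primer extension and capillary electrophoresis.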

[4] = ATG_RORE_CIS: Attagene CIS-FACTORIAL HepG2 Assay for human RAR-related Orphan Receptor Element (RORE) (AID 2282959); details: HepG2 Attagene cis-factorial RORE reporter, mRNA; actives raise or lower the signal
Procedure, shortened: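 Transfect HepG2 with MRTUs; treat 24 h; extract RNA; RT with oligo(dT); PCR with reporter-specific primers; 6-FAM primer extension; HpaI digest 2 h at 37 C; capillary electrophoresis. Fit vs DMSO, bidirectional.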

[5] = ATG_Sox_CIS: Attagene CIS-FACTORIAL HepG2 Assay for human SRY-box transcription factor (SOX) (AID 2282960); details: HepG2 Attagene cis-factorial SOX reporter, mRNA; actives raise or lower the signal
Procedure, shortened: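 Fluorescence-labelled cDNA fragments from reporter transcripts, sized by CE, give the signal. Cells: HepG2, transiently transfected with cis-regulated reporter units. Exposure 24 h; DMSO negative control; bidirectional curve fitting.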

[6] = ATG_SREBP_CIS: Attagene CIS-FACTORIAL HepG2 Assay for human Sterol Regulatory Element Binding (SREBP) (AID 2282962); details: HepG2 Attagene cis-factorial SREBP reporter, mRNA; actives raise or lower the signal
Procedure, shortened: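 In this cis-format assay, HepG2 liver cells express reporters controlled by promoter elements responsive to native transcription factors. Exposure lasts 24 h; reporter mRNA fluorescence from capillary electrophoresis gives the signal, fitted bidirectionally against DMSO.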

[7] = biological target: Signal transducer and activator of transcription 3 (Homo sapiens) (UniProt P40763); experiment: ATG_STAT3_CIS: Attagene CIS-FACTORIAL HepG2 Assay for human Signal Transducer and Activator of Transcription 3 (STAT3) (AID 2282963); details: HepG2, Attagene cis-factorial STAT3 reporter transcription; actives raise or lower the signal
Procedure, shortened: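 Uses human liver HepG2 transiently carrying cis-regulated reporter transcription units. Following 24 h dosing, reporter mRNA induction was detected by RT-PCR and capillary electrophoresis, analysed bidirectionally versus DMSO.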

[8] = ATG_TA_CIS: Attagene CIS-FACTORIAL HepG2 Assay for human TA Basal Promoter (AID 2282964); details: HepG2 Attagene CIS-factorial TA basal promoter reporter; actives raise or lower the signal
Procedure, shortened: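 Transfected HepG2, 24 h compound exposure; RNA → RT-PCR → FAM primer extension → HpaI cut → CE fluorescence. Gain/loss-of-signal fitted against DMSO negative control. Background-control readout.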

[9] = ATG_TCF_b_cat_CIS: Attagene CIS-FACTORIAL HepG2 Assay for human T-Cell-Factor with beta-catenin (TCF/b-cat) (AID 2282965); details: HepG2 TCF/beta-catenin cis-reporter transcription, actives raise or lower the signal
Procedure, shortened: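 Using capillary electrophoresis as the read-out, labelled reporter cDNA fragments from transiently transfected HepG2 were sized and quantified. Exposure lasted 24 hours; activity in either direction was referenced to DMSO.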

[10] = ATG_TAL_CIS: Attagene CIS-FACTORIAL HepG2 Assay for human TAL Basal Promoter (AID 2282966); details: HepG2 Attagene cis-factorial TAL promoter reporter; actives raise or lower the signal;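 note: background control endpoint measuring basal TAL promoter reporter mRNA not a specific factor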
Procedure, shortened: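 Transiently transfected HepG2 (cis-regulated reporter units), 24 h treatment, mRNA read by fluorescent CE after RT-PCR; bidirectional fit, DMSO baseline.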

[11] = ATG_VDRE_CIS: Attagene CIS-FACTORIAL HepG2 Assay for human Vitamin D Receptor Element (VDRE) (AID 2282968); details: HepG2 VDRE cis-reporter transcription, actives raise or lower the signal
Procedure, shortened: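 Transfected HepG2 reporter cells, chemical treatment 24 h. RNA isolated, cDNA amplified with reporter-specific primers, products analysed by capillary electrophoresis. Endpoint fitted in both directions versus DMSO.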

[12] = biological target: Nuclear receptor subfamily 1 group I member 3 (Homo sapiens) (UniProt Q14994); experiment: ATG_CAR_TRANS: Attagene TRANS-FACTORIAL HepG2 Assay for human Constitutive Androstane Receptor (CAR) (AID 2282969; active = hit-call score of the fitted dose curve at least 0.9, where 1 is the maximum;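 note: activators raise reporter mRNA above DMSO so AC50 marks induction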); details: HepG2 Attagene TRANS-FACTORIAL CAR reporter
Procedure, shortened: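 Steps: transient transfection of HepG2 with multiple GAL4-UAS reporter units; 24 h compound incubation; RNA isolation, RT-PCR, 6-FAM primer extension, HpaI digest; capillary electrophoresis. Gain-of-signal relative to DMSO negative control.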

[13] = biological target: Estrogen receptor (Homo sapiens) (UniProt P03372); experiment: ATG_ERa_TRANS: Attagene TRANS-FACTORIAL HepG2 Assay for human Estrogen Receptor alpha (ERa) (AID 2282970; active = hit-call score of the fitted dose curve at least 0.9, where 1 is the maximum); details: HepG2 Attagene TRANS ERa GAL4 reporter, mRNA
Procedure, shortened: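 One of 30 multiplexed endpoints from a HepG2 TRANS system, this one reports ERa-Gal4-driven reporter mRNA. Transcripts were quantified 24 hours post-dosing by fluorescent RT-PCR and capillary electrophoresis, with activity scored as induction over DMSO.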

[14] = biological target: X-box-binding protein 1 (Homo sapiens) (UniProt P17861); experiment: ATG_Xbp1_CIS: Attagene CIS-FACTORIAL HepG2 Assay for human X-box Binding Protein 1 (XBP1) (AID 2282972); details: HepG2 XBP1 cis-element reporter, Attagene multiplex; actives raise or lower the signal
Procedure, shortened: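 Changes in reporter transcript abundance, read by RT-PCR and capillary electrophoresis, reflect endogenous transcription factor activity. Transfected HepG2 cells received compound for 24 hours; DMSO defined baseline for bidirectional analysis.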

[15] = ATG_M_19_TRANS: Attagene TRANS-FACTORIAL HepG2 Assay for M19 Transcription Factor (Internal Marker) (AID 2282974; active = hit-call score of the fitted dose curve at least 0.9, where 1 is the maximum); details: HepG2 Attagene TRANS-FACTORIAL M19 internal marker reporter
Procedure, shortened: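 Multiplexed TRANS format: HepG2 liver cells bearing transient GAL4-UAS reporter units, chemical treatment 24 h, reporter transcripts quantified by RT-PCR plus capillary electrophoresis. DMSO defines baseline.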

[16] = ATG_GAL4_TRANS: Attagene TRANS-FACTORIAL HepG2 Assay for GAL4 (Internal Marker) (AID 2282976; active = hit-call score of the fitted dose curve at least 0.9, where 1 is the maximum); details: HepG2 Attagene TRANS GAL4 internal marker reporter
Procedure, shortened: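 HepG2 cells transiently transfected with multiplexed GAL4-UAS reporter constructs were dosed for 24 h. Reporter mRNA was measured by RT-PCR, 6-FAM primer extension, HpaI digestion and capillary electrophoresis, and gain of signal was fitted relative to DMSO.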

[17] = biological target: Estrogen-related receptor gamma (Homo sapiens) (UniProt P62508); experiment: ATG_ERRg_TRANS: Attagene TRANS-FACTORIAL HepG2 Assay for human Estrogen-Related Receptor gamma (ERRg) (AID 2282977; active = hit-call score of the fitted dose curve at least 0.9, where 1 is the maximum;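 note: hits increase reporter signal over DMSO so potencies reflect activators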); details: HepG2 Attagene TRANS reporter, ERRg transactivation
Procedure, shortened: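 Readout: fluorescent reporter-mRNA fragments resolved by capillary electrophoresis after RT-PCR and HpaI cut. Cells: transiently transfected HepG2 carrying GAL4-UAS reporters driven by exogenous NR-Gal4 chimeras, dosed 24 h. Activity fitted upward relative to DMSO baseline.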

[18] = ATG_TGFb_CIS: Attagene CIS-FACTORIAL HepG2 Assay for human Transforming Growth Factor (TGF) (AID 2282967); details: HepG2 Attagene CIS TGFb reporter, mRNA transcription; actives raise or lower the signal
Procedure, shortened: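 Readout: fluorescently labeled reporter cDNA fragments resolved by capillary electrophoresis after RT-PCR. Transfected HepG2 cells dosed for 24 h; endogenous TF activity at TGFB1-linked cis element; gain or loss fitted relative to DMSO.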

[19] = biological target: Transcription factor Sp1 (Homo sapiens) (UniProt P08047); experiment: ATG_Sp1_CIS: Attagene CIS-FACTORIAL HepG2 Assay for human Specificity Protein 1 (Sp1) (AID 2282961); details: HepG2 Sp1 cis-reporter transcription, actives raise or lower the signal
Procedure, shortened: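 Chemicals are dosed onto HepG2 cells transfected with multiple cis-promoter reporter constructs, and after 24 h reporter RNA is reverse-transcribed, PCR-amplified and resolved by capillary electrophoresis for fluorescence quantitation; activity is scored up or down against DMSO.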

[20] = biological target: Steroid hormone receptor ERR1 (Homo sapiens) (UniProt P11474); experiment: ATG_ERRa_TRANS: Attagene TRANS-FACTORIAL HepG2 Assay for human Estrogen-Related Receptor alpha (ERRa) (AID 2282971; active = hit-call score of the fitted dose curve at least 0.9, where 1 is the maximum); details: HepG2 Attagene TRANS reporter, ERRa transactivation
Procedure, shortened: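 HepG2 cells transiently transfected with multiplexed GAL4-UAS reporter units reading chimeric ERRa-Gal4 activity; 24 h compound exposure. Reporter mRNA measured by RT-PCR, 6-FAM labelling, HpaI digest and capillary electrophoresis; gain of signal fitted versus DMSO baseline.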

Measured: AC50

Estrogen receptor (Homo sapiens), sequence (P03372 whole entry, looked up, the tested form may be a part): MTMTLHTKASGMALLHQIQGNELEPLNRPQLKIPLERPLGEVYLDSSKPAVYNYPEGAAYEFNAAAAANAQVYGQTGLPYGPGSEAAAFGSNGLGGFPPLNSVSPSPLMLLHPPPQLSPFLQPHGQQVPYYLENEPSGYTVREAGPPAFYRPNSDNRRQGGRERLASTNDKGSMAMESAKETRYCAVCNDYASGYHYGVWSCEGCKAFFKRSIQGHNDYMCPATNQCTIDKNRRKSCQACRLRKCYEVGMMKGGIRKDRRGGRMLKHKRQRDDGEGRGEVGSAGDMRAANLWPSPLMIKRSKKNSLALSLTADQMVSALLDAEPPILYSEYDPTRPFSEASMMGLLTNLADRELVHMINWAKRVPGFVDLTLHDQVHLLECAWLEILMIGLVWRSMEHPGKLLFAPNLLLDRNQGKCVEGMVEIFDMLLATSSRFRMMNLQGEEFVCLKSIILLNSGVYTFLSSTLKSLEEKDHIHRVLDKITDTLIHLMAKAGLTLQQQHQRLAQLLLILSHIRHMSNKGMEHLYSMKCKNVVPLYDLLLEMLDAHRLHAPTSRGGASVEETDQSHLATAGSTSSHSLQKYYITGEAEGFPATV
Estrogen-related receptor gamma (Homo sapiens), sequence (P62508 whole entry, looked up, the tested form may be a part): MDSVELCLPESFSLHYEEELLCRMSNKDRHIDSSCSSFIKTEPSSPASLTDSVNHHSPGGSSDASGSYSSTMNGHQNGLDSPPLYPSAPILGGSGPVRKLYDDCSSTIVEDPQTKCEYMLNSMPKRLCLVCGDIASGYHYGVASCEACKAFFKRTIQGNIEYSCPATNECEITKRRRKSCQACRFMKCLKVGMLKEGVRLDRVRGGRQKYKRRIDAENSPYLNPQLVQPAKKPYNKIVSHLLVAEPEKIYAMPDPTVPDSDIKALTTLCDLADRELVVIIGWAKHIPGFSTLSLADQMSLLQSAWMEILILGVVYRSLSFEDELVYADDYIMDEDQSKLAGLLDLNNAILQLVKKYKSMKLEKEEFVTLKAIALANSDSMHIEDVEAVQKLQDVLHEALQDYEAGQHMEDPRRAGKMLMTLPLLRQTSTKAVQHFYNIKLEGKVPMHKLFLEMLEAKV
Nuclear receptor subfamily 1 group I member 3 (Homo sapiens), sequence (Q14994 whole entry, looked up, the tested form may be a part): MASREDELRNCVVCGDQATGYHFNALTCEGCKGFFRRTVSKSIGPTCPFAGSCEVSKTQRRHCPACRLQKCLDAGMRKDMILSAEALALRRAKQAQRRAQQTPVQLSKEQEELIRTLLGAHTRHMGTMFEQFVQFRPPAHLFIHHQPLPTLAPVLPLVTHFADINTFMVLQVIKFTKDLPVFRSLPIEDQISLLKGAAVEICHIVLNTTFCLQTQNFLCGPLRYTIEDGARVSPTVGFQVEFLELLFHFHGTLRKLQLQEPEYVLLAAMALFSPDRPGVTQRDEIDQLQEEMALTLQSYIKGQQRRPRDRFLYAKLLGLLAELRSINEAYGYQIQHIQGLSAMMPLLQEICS
X-box-binding protein 1 (Homo sapiens), sequence (P17861 whole entry, looked up): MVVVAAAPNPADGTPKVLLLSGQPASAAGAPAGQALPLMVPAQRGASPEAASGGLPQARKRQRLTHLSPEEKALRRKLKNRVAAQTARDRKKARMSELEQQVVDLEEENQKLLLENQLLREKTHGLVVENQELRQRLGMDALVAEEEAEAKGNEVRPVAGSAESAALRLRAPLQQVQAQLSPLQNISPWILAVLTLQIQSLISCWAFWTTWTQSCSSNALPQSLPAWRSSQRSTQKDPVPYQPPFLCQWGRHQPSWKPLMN
Paired box protein Pax-6 (Homo sapiens), sequence (P26367 whole entry, looked up): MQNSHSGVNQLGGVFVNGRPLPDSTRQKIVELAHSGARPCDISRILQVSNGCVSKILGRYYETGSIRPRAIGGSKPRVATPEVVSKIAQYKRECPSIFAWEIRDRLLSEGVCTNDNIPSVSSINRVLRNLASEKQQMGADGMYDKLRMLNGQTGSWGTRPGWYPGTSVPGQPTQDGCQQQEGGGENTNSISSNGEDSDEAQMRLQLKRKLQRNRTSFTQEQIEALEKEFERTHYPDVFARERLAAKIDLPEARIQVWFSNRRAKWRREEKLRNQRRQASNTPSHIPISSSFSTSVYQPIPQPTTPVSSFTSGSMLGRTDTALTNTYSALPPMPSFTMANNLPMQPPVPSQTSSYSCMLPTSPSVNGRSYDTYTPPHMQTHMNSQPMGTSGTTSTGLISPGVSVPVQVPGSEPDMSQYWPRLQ
Signal transducer and activator of transcription 3 (Homo sapiens), sequence (P40763 whole entry, looked up): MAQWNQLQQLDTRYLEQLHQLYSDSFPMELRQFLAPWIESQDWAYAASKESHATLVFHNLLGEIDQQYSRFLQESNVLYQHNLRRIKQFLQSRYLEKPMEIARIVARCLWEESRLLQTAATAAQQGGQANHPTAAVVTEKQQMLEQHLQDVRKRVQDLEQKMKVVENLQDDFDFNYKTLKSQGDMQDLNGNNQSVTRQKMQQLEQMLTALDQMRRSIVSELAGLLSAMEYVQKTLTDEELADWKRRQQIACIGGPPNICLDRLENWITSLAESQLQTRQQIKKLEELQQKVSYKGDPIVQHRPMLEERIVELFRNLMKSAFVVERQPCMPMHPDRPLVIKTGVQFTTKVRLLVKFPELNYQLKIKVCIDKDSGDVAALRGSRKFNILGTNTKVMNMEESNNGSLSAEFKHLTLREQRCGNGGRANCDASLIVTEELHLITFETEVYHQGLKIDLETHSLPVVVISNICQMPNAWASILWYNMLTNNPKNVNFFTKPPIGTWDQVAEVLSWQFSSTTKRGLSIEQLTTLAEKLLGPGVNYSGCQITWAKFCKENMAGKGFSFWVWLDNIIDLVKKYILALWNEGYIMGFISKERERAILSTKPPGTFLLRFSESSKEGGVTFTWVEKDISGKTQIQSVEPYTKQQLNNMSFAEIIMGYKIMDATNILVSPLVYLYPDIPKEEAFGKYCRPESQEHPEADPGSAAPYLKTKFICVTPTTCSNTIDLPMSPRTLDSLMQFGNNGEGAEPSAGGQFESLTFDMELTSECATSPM
Transcription factor Sp1 (Homo sapiens), sequence (P08047 whole entry, looked up): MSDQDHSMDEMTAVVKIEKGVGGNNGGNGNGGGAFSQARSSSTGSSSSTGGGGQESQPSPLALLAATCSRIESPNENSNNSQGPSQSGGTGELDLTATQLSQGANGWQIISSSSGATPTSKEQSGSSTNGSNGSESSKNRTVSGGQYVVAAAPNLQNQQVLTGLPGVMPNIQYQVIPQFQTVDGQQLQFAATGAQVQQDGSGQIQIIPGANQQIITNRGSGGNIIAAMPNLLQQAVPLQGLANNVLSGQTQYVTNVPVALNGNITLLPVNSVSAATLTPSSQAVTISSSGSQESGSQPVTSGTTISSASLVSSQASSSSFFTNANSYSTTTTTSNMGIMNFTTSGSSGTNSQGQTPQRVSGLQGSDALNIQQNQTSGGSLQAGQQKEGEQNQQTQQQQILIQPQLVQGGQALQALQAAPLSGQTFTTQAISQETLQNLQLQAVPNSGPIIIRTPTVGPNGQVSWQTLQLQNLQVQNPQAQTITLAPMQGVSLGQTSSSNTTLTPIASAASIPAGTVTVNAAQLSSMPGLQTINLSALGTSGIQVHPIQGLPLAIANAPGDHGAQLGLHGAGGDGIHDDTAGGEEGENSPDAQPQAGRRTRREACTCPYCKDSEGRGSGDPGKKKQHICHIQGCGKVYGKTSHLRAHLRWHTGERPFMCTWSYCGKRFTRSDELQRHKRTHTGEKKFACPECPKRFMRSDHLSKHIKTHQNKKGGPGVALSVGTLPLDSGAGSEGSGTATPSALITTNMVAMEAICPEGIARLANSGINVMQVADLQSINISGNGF
Steroid hormone receptor ERR1 (Homo sapiens), sequence (P11474 whole entry, looked up, the tested form may be a part): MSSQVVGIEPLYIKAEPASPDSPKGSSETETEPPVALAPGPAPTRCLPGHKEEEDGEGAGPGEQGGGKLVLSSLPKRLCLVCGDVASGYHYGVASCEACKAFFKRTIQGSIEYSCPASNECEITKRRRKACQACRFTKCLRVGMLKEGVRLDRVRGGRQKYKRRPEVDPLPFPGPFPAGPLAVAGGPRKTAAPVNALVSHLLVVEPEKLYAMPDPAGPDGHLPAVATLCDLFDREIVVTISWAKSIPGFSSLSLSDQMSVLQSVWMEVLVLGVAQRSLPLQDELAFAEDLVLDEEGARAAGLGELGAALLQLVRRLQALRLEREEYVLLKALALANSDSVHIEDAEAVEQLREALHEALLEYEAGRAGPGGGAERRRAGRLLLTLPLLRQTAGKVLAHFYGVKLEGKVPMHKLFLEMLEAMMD

Clc1cccc(Cl)n1
inactive: [1] | [2] | [3] | [4] | [5] | [6] | [7] | [8] | [9] | [10] | [11] | [12] | [13] | [14] | [15] | [16] | [17]

O=C(O)CCSCCC(=O)O
inactive: [1] | [3] | [4] | [5] | [6] | [9] | [10] | [18] | [13] | [14] | [15] | [16]
active: [2] 54.3 µM

CC1CC(OC(=O)c2ccccc2O)CC(C)(C)C1 (configuration not stated)
inactive: [1] | [3] | [4] | [5] | [6] | [7] | [9] | [18] | [12] | [14] | [15]
active: [2] 25.8 µM | [10] 181 µM

Cc1cccc(Nc2ccccc2C(=O)O)c1C
active: [2] 14.1 µM | [3] 18.2 µM | [9] 19.8 µM
inactive: [1] | [4] | [5] | [6] | [7] | [8] | [10] | [18] | [14] | [15] | [16]

CCOC(=S)SSC(=S)OCC
inactive: [1] | [2] | [3] | [4] | [5] | [6] | [8] | [9] | [10] | [18] | [11] | [12] | [13] | [14] | [15]

OCCN1CCNCC1
inactive: [1] | [2] | [3] | [5] | [19] | [6] | [7] | [8] | [9] | [10] | [18] | [11] | [14] | [16] | [17]

C=C(C)C(=O)O[C@H]1C[C@@H]2CC[C@@]1(C)C2(C)C
inactive: [1] | [4] | [5] | [7] | [8] | [10] | [11] | [14] | [15]
active: [2] 26.5 µM | [3] 75.3 µM | [9] 138 µM | [18] 143 µM | [13] 38 µM

COC(=O)OC
inactive: [1] | [2] | [3] | [4] | [5] | [6] | [7] | [8] | [9] | [10] | [18] | [12] | [20] | [14] | [15] | [16] | [17]

Nc1nc2ccc([N+](=O)[O-])cc2s1
active: [2] 19.8 µM | [3] 45.6 µM
inactive: [1] | [5] | [19] | [6] | [7] | [8] | [9] | [10] | [18] | [11] | [14] | [15]
